Compound activity (PubChem)
SNCA expr inh = reduces expression of the alpha-synuclein gene. HEK-293 SNCA-luciferase knock-in, luminescence, 24 h. Potency, µM (titrated, usually from 57.2 µM), hits mostly inhibitors. actives 0.17% (n = 140,000). AID 1671194; also: nearly all actives have a fitted effect of over 45% in size
KDM5B inhibitor = KDM5B demethylase inhibition; KDM5B demethylase, FDH-coupled NADH fluorescence (FDH is formaldehyde dehydrogenase); Q9UGL1; actives 2.6% (n = 220,000); Potency, µM (highest dose often 57.7 µM), most hits filed as inhibitors; AID 1347165; also: nearly all actives have a fitted effect of over 70% in size
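Inhibition is measured as reduced NADH fluorescence generation from FDH coupling to formaldehyde release. Truncated KDM5BΔAP at 200 nM final acts on H3K4me3 peptide (12.5 µM in substrate mix) in pH 7.5 HEPES buffer with Tween-20, 30 min, room temperature.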
IP6K1 inh = blocks human inositol hexakisphosphate kinase 1 | Q92551 | IP6K1 kinase, ADP-Glo luminescence, 2 h; stronger effect = lower value | activity change, % (series mostly up to about 58 µM) | actives 0.81% (n = 140,000); in the data active = activity change below about -25%
Target sequence (Q92551 whole entry, looked up): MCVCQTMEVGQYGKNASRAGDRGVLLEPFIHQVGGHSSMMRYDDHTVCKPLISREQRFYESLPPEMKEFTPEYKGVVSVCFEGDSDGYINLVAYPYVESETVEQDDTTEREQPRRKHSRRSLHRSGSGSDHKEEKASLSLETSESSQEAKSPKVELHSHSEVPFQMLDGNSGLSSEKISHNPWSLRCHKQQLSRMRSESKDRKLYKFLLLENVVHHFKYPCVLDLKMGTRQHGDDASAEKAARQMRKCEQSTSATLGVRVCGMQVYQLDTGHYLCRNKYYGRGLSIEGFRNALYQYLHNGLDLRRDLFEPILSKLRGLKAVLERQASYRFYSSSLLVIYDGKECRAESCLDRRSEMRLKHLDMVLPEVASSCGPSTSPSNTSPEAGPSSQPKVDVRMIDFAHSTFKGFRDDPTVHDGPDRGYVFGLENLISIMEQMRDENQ
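ADP-Glo luminescence measures ADP made by human IP6K1 during a 2 h RT reaction with ATP/IP6 (mix at 1.3 mM/130 uM); top library doses 57.5 and 19.1 uM final.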
HEK293 viab = counter-screen for SNCA expression inhibitors: cell viability. HEK-293-SNCA-luc viability, GF-AFC fluorescence, 24 h. actives 0.12% (n = 150,000). Potency, µM (top dose mostly 57.1 µM), most hits filed as cytotoxic; also: nearly all actives have a fitted effect of over 30% in size
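HEK-293-SNCA-luc cells (1500/well) plated 24 h, then exposed 24 h to a dilution series; GF-AFC added 30 min at 37C, fluorescence 405/540 nm; normalised to medium-only and DMSO wells, Hill fit.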
IP6K1 inh cnf = confirmation of human IP6K1 inhibitors; Potency, µM (highest dose often 49 µM), most hits filed as inhibitors; shares compounds with IP6K1 inh; recombinant IP6K1 kinase, ADP-Glo luminescence, 2 h; actives 13% (n = 1,200); also: nearly all actives have a fitted effect of over 65% in size
Of the large screens only hits and unclear results are named; the others gave an inactive call (follow-up assays come after a bar, where shown); ! = repeats disagree. Compounds with a hit are over-represented: about 2.9% of the library has one in this group of screens. Unless noted, calls follow the shape of the dose curve; as a rule, active = well fitted curve in the direction sought with a large enough effect; inconclusive = small, poorly fitted or top-dose-only effect, or another doubt; inactive = no such curve, though single readings can be large; an effect the other way counts as inactive or inconclusive.

COc1ccc(-c2coc3cc(OCC(=O)N4CCN(C)CC4)ccc3c2=O)cc1	none (no result: SNCA expr inh, IP6K1 inh, HEK293 viab)
C=CC[C@]1(O)CC[C@H]2[C@@H]3CCC4=CC(=O)CCC4=C3C=C[C@@]21C	IP6K1 inh -45 (no result: KDM5B inhibitor) | IP6K1 inh cnf inactive
CC12Cc3cn[nH]c3C=C1CCC1C2CCC2(C)C1CCC2(C)O (configuration not stated)	IP6K1 inh -47 (no result: SNCA expr inh, KDM5B inhibitor) | IP6K1 inh cnf 7.3µM
O=c1oc2ccccc2c(O)c1Cc1c(O)c2ccccc2oc1=O	IP6K1 inh -25 (no result: KDM5B inhibitor)
CCOC(=O)CC(SP(=S)(OC)OC)C(=O)OCC (configuration not stated)	IP6K1 inh -70! (no result: KDM5B inhibitor) | IP6K1 inh cnf 18µM
Cc1ccsc1C(=O)N1[C@H]2CC[C@@H]1c1cnc(-c3ccccc3)nc1C2	none (no result: KDM5B inhibitor)
N#CC1=C(N)Oc2nc(SCc3ccccc3Cl)nc(N)c2C1c1ccc(F)cc1 (configuration not stated)	none (no result: SNCA expr inh, IP6K1 inh, HEK293 viab)
CN1CCC(N2C[C@@H]3C[C@H](C2)c2ccc(-c4ccc(OC(F)(F)F)cc4)c(=O)n2C3)CC1	KDM5B inhibitor inconclusive
CCOP(=S)(OCC)Oc1ccc2c(C)c(Cl)c(=O)oc2c1	IP6K1 inh -52 (no result: KDM5B inhibitor) | IP6K1 inh cnf 6.5µM
CC(NCCc1ccccc1)c1ccccc1 (configuration not stated)	none (no result: SNCA expr inh, IP6K1 inh, HEK293 viab)
CC(=O)N1CCC2(CC1)C(=O)NN=C2c1cccnc1	none
COc1cc2c(cc1OCC1CC1)NC(=O)C21CCN(c2ccnc(C)n2)CC1	none
CCCCCOc1cc2c(cc1-c1cc(/C=C/C(=O)O)ccc1O)C(C)(C)CCC2(C)C	IP6K1 inh -27, HEK293 viab inconclusive (no result: SNCA expr inh, KDM5B inhibitor) | IP6K1 inh cnf inconclusive
O=C1Nc2ccccc2C12CCN(Cc1cccc3ccccc13)CC2	IP6K1 inh -47 | IP6K1 inh cnf inconclusive
CCCCCC(=O)N1C[C@H](C(=O)OCC)[C@H]2c3ccccc3N(CCO)C(=O)[C@]21C	none (no result: KDM5B inhibitor)
COc1ccc(-c2ccc3n(c2=O)C[C@H]2C[C@@H]3CN(S(C)(=O)=O)C2)cc1	KDM5B inhibitor 40µM
O=C(Nc1ccccc1)Nc1ccc2n(c1=O)C[C@H]1C[C@@H]2CN(C(=O)c2cccs2)C1	KDM5B inhibitor inconclusive
CC[C@H]1CN2CC[C@H]1C[C@@H]2CNC(=S)Nc1ccc(N(C)C)cc1	IP6K1 inh -33 | IP6K1 inh cnf inactive
COc1nn(CSP(=S)(OC)OC)c(=O)s1	IP6K1 inh -46, HEK293 viab inconclusive (no result: KDM5B inhibitor) | IP6K1 inh cnf 10µM
COc1cc2c(cc1OCc1ccncc1)NC(=O)C21CCN(Cc2ccccc2)CC1	none
COc1cc2c(cc1OCc1ccncc1)NC(=O)C21CCN(C(=O)C2CCC2)CC1	none
CC(=O)N1CCC2(CC1)CC(c1cccnc1)=NO2	KDM5B inhibitor 18µM
C#CCN1C(=O)[C@@H]2[C@H](c3ccccc31)[C@@H](C(=O)OCC)[C@@H](c1ccccc1)N2C(=O)c1ccco1	none (no result: SNCA expr inh, KDM5B inhibitor, HEK293 viab)
Cc1ccc([C@H]2CN(C(=O)C(=O)c3cccn3C)[C@@H]3C4CCN(CC4)[C@H]23)cc1	IP6K1 inh -30 | IP6K1 inh cnf inactive
CC(=O)Nc1ccc(S(=O)(=O)NC[C@H]2C[C@@H]3CCN2C[C@@H]3c2cc(-c3ccc(N(C)C)cc3)nc(C)n2)cc1	KDM5B inhibitor 20µM
COc1cccc(CNCCc2cccc(F)c2)c1	none (no result: SNCA expr inh, IP6K1 inh, HEK293 viab)
COc1ccc([C@@H]2CN(C(=O)C(=O)c3ccco3)[C@@H]3C4CCN(CC4)[C@@H]32)cc1	none
O=C(Cc1ccc(Cl)cc1)N1CCCN(CCn2nc3n(c2=O)CCCC3)CC1	none (no result: SNCA expr inh, KDM5B inhibitor, HEK293 viab)
CC[n+]1c(-c2ccccc2)c2cc(N)ccc2c2ccc(N)cc21	IP6K1 inh -52 (no result: KDM5B inhibitor) | IP6K1 inh cnf inconclusive
CC(=O)Nc1ccc(S(=O)(=O)NC[C@H]2C[C@@H]3CCN2C[C@@H]3c2cc(-c3ccco3)nc(C)n2)cc1	KDM5B inhibitor 32µM
CC[C@H]1CN2CC[C@H]1C[C@@H]2CNC(=O)Nc1ccc(C(C)(C)C)cc1	none
N#Cc1nn(-c2c(Cl)cc(C(F)(F)F)cc2Cl)c(N)c1S(=O)C(F)(F)F (configuration not stated)	IP6K1 inh -41 (no result: KDM5B inhibitor) | IP6K1 inh cnf inconclusive
Cc1c(Cl)c(=O)oc2cc(OP(=O)(OCCCl)OCCCl)ccc12	none (no result: KDM5B inhibitor)
CC(=O)[O][Hg][c]1ccccc1	SNCA expr inh inconclusive, IP6K1 inh -61, HEK293 viab inconclusive (no result: KDM5B inhibitor) | IP6K1 inh cnf 0.65µM
CC(=O)N1CCC2(C1)N=C(c1cccnc1)C(=O)N2 (configuration not stated)	KDM5B inhibitor 35µM
C#C[C@H]1CN2CC[C@H]1C[C@@H]2CNS(=O)(=O)c1ccc(Cl)cc1	none
C#CC1(O)CCC2C3CCC4=CC(=O)CCC4=C3C=CC21C (configuration not stated)	none (no result: SNCA expr inh, KDM5B inhibitor)
COc1cc2c(cc1OCc1ccccc1)NC(=O)C21CCN(Cc2nccs2)CC1	IP6K1 inh -33 | IP6K1 inh cnf inconclusive
CC(C)Cc1nc2cccnc2n1C1CCNCC1	IP6K1 inh -33 | IP6K1 inh cnf inactive
C[C@]12CCC(=O)C=C1CC[C@@H]1[C@H]3CC[C@](C)(O)[C@@]3(C)CC[C@@H]12	HEK293 viab inconclusive (no result: KDM5B inhibitor)
COc1cc2c(cc1OCC1CC1)NC(=O)C21CCN(c2nc(C)cnc2C)CC1	IP6K1 inh -32 | IP6K1 inh cnf inactive
N=c1c2c(-c3ccccc3)c(-c3ccccc3)n(Cc3ccccc3)c2ncn1C1CCC(O)CC1 (configuration not stated)	SNCA expr inh inconclusive (no result: KDM5B inhibitor, IP6K1 inh) | IP6K1 inh cnf inactive
c1cncc(C2=NOC3(CCN(C4CCCCC4)CC3)C2)c1	HEK293 viab inconclusive
CCN(CC)C(=O)[C@@H]1C=C2c3cccc4[nH]cc(c34)C[C@H]2N(C)C1	IP6K1 inh -72 (no result: KDM5B inhibitor) | IP6K1 inh cnf inactive
O=C1Nc2ccccc2C12CCN(Cc1ccc(C(F)(F)F)cc1)CC2	SNCA expr inh inconclusive, IP6K1 inh -32 | IP6K1 inh cnf inconclusive
CCOc1ccc2c(n1)CCNC2	IP6K1 inh -26 | IP6K1 inh cnf inactive
CCOC(=O)[C@H]1CN(C(=O)c2ccc(Cl)cc2)[C@]2(C)C(=O)N(CCOC)c3ccccc3[C@H]12	none (no result: SNCA expr inh, KDM5B inhibitor, HEK293 viab)
